This note sets out measurements from ChEMBL document CHEMBL1961873, “Compounds: GSK PKIS; Assays: Nanosyn kinase panel” (2012).

In test [1] the target is T1, Tyrosine-protein kinase ITK/TSK (Homo sapiens) (UniProt Q08881).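 Further: values are mean percent inhibition of ITK from the GSK PKIS screen.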
T1 sequence (whole entry): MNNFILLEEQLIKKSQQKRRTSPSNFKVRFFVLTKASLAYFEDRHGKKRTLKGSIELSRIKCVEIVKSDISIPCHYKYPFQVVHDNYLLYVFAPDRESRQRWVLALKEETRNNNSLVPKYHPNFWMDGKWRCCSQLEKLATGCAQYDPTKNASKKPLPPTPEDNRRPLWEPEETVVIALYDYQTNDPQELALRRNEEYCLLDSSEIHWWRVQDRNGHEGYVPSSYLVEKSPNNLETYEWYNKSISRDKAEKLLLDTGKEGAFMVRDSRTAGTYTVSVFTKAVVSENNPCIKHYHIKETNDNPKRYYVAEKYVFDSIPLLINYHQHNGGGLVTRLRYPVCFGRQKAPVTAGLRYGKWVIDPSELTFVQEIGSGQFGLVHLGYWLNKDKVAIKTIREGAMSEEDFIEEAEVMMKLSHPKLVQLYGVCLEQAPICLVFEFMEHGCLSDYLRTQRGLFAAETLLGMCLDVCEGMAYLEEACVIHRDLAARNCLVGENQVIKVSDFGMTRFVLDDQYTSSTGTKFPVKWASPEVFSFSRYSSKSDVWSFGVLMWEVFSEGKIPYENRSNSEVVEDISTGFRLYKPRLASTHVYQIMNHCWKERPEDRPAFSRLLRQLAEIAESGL
To be noted: at 1 µM.

For test [2], the target named is Tyrosine-protein kinase JAK1 (Homo sapiens) (UniProt P23458). To be noted: at 0.1 µM.
Chain of Tyrosine-protein kinase JAK1 (Homo sapiens) (P23458 whole entry): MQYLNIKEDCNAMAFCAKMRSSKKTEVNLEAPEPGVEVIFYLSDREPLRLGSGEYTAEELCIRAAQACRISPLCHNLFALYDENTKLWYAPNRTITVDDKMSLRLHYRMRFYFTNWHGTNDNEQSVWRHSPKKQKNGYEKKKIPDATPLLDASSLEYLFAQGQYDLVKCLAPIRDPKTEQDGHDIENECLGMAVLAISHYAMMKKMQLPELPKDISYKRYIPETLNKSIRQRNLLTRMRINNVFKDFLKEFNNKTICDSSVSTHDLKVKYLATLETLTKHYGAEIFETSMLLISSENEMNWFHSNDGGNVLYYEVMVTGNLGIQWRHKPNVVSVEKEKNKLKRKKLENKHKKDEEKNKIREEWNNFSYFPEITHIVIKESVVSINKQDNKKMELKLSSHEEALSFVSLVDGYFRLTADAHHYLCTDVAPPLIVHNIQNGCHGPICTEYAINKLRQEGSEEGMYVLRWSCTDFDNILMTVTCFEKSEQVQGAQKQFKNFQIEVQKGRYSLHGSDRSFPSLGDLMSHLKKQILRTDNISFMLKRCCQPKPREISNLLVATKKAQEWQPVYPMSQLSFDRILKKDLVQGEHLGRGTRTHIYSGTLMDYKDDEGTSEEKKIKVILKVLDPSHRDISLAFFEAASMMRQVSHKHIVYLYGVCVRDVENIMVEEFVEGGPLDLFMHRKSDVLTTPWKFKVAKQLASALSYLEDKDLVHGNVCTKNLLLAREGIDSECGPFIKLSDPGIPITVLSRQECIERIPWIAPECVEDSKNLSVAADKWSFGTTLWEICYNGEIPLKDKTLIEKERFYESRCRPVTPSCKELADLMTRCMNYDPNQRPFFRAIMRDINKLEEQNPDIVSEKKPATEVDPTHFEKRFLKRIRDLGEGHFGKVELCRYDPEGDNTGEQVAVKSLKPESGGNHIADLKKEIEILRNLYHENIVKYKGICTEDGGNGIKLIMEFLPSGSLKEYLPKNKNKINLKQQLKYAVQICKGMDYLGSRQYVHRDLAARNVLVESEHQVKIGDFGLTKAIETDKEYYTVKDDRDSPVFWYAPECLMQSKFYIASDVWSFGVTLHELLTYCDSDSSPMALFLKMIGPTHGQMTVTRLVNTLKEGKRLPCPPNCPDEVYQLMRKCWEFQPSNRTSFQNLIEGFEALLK
For test [3] the target is unchanged. To be noted: at 1 µM.
Test [4] has as its target Tyrosine-protein kinase JAK2 (Homo sapiens) (UniProt O60674). The settings on record: at 0.1 µM.
The target is the same in test [5]. The settings on record: at 1 µM.
Test [6] has as its target T2, Tyrosine-protein kinase JAK3 (Homo sapiens) (UniProt P52333).
T2 sequence (whole entry): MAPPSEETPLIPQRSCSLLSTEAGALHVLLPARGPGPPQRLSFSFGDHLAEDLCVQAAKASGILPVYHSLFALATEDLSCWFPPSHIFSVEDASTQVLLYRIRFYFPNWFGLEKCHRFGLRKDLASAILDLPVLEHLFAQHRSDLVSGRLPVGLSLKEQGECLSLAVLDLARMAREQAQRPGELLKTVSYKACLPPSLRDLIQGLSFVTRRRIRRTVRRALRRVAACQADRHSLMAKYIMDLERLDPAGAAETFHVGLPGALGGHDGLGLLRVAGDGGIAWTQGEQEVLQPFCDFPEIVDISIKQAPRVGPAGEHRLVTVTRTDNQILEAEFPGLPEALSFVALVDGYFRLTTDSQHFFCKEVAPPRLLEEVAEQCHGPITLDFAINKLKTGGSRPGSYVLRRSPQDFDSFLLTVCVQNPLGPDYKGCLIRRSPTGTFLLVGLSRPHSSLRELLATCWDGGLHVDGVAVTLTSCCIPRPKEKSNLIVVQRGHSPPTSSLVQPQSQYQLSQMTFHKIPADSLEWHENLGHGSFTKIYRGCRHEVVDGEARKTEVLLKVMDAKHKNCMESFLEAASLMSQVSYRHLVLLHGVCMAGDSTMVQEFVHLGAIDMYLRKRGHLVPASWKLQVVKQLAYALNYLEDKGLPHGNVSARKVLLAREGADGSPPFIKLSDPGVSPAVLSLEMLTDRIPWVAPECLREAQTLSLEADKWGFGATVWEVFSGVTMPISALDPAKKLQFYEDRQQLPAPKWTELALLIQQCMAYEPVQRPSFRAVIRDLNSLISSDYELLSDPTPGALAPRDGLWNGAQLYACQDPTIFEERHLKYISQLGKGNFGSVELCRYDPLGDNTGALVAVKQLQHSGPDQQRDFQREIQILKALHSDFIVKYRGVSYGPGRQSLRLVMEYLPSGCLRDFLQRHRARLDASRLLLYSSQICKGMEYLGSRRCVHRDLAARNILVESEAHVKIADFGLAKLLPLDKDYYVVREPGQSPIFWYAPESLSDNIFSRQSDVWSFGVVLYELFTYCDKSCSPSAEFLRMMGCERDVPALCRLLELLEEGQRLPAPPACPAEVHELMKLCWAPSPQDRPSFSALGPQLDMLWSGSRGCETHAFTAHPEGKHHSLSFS
To be noted: at 0.1 µM.

Test [7] concerns the target T2, Tyrosine-protein kinase JAK3 (Homo sapiens). The settings on record: at 1 µM.
For test [8], the target named is Vascular endothelial growth factor receptor 2 (Homo sapiens) (UniProt P35968). The settings on record: at 0.1 µM.
Chain of Vascular endothelial growth factor receptor 2 (Homo sapiens) (P35968 whole entry): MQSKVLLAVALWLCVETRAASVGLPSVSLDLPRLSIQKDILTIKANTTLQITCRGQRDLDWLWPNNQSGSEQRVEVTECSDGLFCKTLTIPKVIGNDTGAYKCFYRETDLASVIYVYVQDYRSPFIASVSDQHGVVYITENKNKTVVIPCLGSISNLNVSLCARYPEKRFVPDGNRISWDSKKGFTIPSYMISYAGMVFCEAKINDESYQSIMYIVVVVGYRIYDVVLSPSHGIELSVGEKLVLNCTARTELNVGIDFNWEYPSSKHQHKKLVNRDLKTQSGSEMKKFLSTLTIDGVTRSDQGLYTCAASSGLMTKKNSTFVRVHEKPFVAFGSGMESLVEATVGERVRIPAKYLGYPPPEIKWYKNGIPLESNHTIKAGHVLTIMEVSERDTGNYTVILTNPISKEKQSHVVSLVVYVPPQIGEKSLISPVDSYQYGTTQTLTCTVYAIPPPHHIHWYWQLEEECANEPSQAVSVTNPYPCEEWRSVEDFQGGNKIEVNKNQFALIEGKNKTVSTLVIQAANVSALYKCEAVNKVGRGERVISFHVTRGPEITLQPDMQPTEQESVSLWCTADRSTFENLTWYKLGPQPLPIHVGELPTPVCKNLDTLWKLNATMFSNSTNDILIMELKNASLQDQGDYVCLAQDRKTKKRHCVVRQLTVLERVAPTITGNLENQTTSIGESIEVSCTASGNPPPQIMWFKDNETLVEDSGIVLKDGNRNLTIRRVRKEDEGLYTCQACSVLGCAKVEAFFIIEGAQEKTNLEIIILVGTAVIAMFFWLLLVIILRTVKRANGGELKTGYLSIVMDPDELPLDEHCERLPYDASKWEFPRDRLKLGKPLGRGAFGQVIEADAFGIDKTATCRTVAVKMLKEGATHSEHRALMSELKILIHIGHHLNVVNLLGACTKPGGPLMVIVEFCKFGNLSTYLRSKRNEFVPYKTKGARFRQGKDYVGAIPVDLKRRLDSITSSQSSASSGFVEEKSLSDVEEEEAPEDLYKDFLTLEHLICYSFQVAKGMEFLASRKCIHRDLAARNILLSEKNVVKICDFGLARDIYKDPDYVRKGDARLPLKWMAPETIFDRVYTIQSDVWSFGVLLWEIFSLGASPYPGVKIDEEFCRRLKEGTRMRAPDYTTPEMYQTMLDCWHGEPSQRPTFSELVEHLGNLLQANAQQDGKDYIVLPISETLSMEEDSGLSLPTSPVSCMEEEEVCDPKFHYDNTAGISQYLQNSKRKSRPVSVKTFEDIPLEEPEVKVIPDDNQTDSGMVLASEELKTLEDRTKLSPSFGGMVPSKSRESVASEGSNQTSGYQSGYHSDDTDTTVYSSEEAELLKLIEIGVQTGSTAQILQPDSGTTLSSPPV
Test [9] has the same target. To be noted: at 1 µM.
Test [10] addresses Mast/stem cell growth factor receptor Kit (Homo sapiens) (UniProt P10721). To be noted: at 0.1 µM.

Chain of Mast/stem cell growth factor receptor Kit (Homo sapiens) (P10721 whole entry): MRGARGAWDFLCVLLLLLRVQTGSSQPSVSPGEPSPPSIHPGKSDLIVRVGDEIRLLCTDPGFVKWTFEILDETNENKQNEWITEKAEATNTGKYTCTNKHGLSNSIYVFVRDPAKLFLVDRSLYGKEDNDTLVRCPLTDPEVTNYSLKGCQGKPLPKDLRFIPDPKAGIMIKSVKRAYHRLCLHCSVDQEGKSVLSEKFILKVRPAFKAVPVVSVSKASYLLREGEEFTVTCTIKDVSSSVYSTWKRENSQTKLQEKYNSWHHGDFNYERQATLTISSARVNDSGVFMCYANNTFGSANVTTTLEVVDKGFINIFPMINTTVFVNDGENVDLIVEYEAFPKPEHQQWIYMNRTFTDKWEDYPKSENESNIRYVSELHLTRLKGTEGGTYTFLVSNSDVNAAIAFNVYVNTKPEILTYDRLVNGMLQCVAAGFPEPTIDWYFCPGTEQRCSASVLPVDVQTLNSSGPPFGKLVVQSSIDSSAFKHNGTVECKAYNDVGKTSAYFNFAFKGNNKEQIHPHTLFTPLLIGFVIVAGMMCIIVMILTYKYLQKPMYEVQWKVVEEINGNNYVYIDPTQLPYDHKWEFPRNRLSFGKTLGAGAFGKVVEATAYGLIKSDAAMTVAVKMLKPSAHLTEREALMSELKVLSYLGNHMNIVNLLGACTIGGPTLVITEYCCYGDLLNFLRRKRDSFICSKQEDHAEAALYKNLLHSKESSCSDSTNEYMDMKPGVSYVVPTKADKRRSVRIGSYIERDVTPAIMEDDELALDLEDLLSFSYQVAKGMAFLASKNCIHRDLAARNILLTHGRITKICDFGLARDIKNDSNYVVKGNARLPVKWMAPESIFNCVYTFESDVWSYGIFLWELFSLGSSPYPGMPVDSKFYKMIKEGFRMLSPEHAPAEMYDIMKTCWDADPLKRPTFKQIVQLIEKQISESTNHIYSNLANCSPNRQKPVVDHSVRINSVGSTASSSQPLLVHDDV
Chain of Tyrosine-protein kinase JAK2 (Homo sapiens) (O60674 whole entry): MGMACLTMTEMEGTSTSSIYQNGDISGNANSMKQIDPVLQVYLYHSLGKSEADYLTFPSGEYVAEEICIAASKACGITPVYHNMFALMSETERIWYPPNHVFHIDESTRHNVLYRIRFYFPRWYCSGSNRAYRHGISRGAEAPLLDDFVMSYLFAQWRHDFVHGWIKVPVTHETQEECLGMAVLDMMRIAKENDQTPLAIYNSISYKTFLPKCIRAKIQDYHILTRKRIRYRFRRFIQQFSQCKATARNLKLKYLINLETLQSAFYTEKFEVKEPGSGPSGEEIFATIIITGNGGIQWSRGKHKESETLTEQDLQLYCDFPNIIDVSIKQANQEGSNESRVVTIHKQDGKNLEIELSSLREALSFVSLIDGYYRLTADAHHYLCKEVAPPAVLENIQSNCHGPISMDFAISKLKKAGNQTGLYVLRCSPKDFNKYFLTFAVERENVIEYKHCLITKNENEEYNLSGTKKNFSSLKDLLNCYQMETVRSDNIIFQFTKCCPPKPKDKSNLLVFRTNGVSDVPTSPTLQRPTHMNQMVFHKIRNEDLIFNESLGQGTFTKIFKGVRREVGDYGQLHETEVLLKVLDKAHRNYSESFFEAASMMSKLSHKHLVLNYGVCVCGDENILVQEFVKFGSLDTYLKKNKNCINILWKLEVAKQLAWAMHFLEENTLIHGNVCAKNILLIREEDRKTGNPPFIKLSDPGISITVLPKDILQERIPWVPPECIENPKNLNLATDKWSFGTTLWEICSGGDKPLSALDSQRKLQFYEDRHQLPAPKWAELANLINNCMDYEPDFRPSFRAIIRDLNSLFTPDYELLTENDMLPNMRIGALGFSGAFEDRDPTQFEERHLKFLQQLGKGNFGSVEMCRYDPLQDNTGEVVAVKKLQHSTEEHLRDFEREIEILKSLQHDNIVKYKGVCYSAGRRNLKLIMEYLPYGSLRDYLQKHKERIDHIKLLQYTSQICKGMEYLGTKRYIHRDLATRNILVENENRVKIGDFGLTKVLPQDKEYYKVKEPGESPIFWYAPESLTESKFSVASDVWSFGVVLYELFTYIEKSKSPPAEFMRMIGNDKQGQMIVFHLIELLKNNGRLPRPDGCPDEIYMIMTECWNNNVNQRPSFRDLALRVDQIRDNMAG

The inhibition is the drop in the measured response relative to a control, in per cent. In the case of `NC(=O)c1ccc(Oc2nccc(-c3c(-c4ccc(F)cc4)ncn3C3CCNCC3)n2)cc1`, the inhibition was 2.32% in test [1]; 3.88% in test [2]; 0.7% in test [3]; 2.78% in [4]; 3.18% in [5]; -0.36% in test [6]. For the same compound, the inhibition was -0.92% in test [7], 4.96% in test [8], 9.7% in [9] and 7.24% in [10].
In the case of `Fc1ccc(-c2nc3n(c2-c2ccncc2)CCS3)cc1`, the inhibition in [1] is -1.9%; in test [2] it was 2.03%; in [3], 4.76%; in [4], 0.84%; in [5] it was 1.07%; in test [6] it was -4.98%. Moreover, the inhibition was -4.14% in test [7], 5.19% in test [8], 8.03% in [9] and 5.12% in test [10].
For `N#Cc1ccc(Oc2nccc(-c3c(-c4ccc(F)cc4)ncn3C3CCNCC3)n2)cc1`, the inhibition in [1] is 0.22%; in test [2], 3.07%; in [3], 3.3%; in [4] it was 1.47%; in test [5] it was 0.75%; in [6], -3.92%. In addition, the inhibition amounted to 1.56% in test [7], 3.95% in test [8], 4.78% in test [9] and 6.17% in [10].
Turning to `NCc1ccc(-n2c(-c3nonc3N)nc3cnccc32)cc1`, the inhibition in test [1] was 2.4%; in [2], 4.99%; in test [3], 5.42%; in [4] it was 1.95%; in [5] it was 2.09%; in test [6], -0.04%. Besides, the inhibition in [7] was 1.57%; in test [8], 10.5%; in [9] it was 22.8%; in [10] it was 5.81%.
Consider `c1ccc(-c2n[nH]cc2-c2ccnc(-c3ccc(OCCN4CCOCC4)cc3)c2)nc1`, for which the inhibition in test [1] was 3.99%; in test [2], 6.98%; in test [3] it was 4.5%; in test [4], 0.47%; in test [5], -0.22%; in test [6] it was 6.96%. Further, the inhibition is 5.88% in test [7], 13.7% in test [8], 60.8% in test [9] and 0.56% in test [10].
Regarding `CNC(=O)c1cncc(/C=C/c2c(C)cccc2C)c1`, the inhibition in test [1] is -3.29%; in [2], 0.62%; in [3], -1.32%; in test [4], 2.87%; in [5], 2.41%; in test [6], -3.28%. Further, the inhibition in test [7] was -0.59%; in test [8], 3.77%; in test [9] it was 3.51%; in test [10], 10.7%.
On to `O=C(NCC1CC1)c1ccc(-c2cccc(C(=O)NC3CC3)c2)cc1`, for which the inhibition in [1] is 2.71%; in [2] it was 0.26%; in [3], -6.93%; in test [4] it was 1.73%; in test [5], 0.94%; in test [6], -0.66%. Further, the inhibition turned out to be 0.07% in test [7], 5.99% in [8], 8.55% in [9] and 1.06% in test [10].
As to `CN(c1ccc(NC(=O)Nc2c(Cl)cccc2Cl)cc1)c1ccnc(Nc2cccc(CS(C)(=O)=O)c2)n1`, the inhibition worked out at 71.1% in test [1]; 8.34% in test [2]; 19.7% in test [3]; 2.35% in [4]; 20.7% in [5]; 0.53% in test [6]. Also, the inhibition was found to be 2.77% in test [7], 24.6% in test [8], 56.3% in test [9] and 88.5% in test [10].
Take `COc1ccc2ncn(-c3cc(O[C@H](C)c4ccccc4Cl)c(C(N)=O)s3)c2c1`: the inhibition in [1] is -2.51%; in [2], -3.1%; in test [3], 2.15%; in [4], 1.31%; in test [5], 1.04%; in test [6], -7%. Moreover, the inhibition in test [7] is -5.28%; in test [8] it was 3.61%; in [9] it was 13.4%; in test [10], 4.64%.
As to `O=C(Nc1n[nH]c2cc(-c3ccccc3)ccc12)C1CC1`, the inhibition in test [1] is 2.12%; in [2], 2.85%; in test [3], 7.69%; in test [4], 2.26%; in test [5], 0.77%; in test [6], -1.69%. The inhibition in test [7] was found to be 0.16%; in test [8], 4.79%; in test [9], 12.6%; in test [10] it was 3.52%.
Consider `c1ccc(Oc2ccc(Nc3ncc(-c4ccccc4)o3)cc2)cc1`, for which the inhibition in test [1] is 2.13%; in [2], 0.76%; in test [3] it was 3.56%; in test [4], 1.66%; in [5], 1.65%; in test [6] it was -0.5%. Further, the inhibition worked out at 4.13% in [7], 4.37% in test [8], 3.48% in [9] and 3.26% in test [10].
In the case of `Clc1ccc(CNc2nccc(-c3cnn4ncccc34)n2)cc1`, the inhibition in [1] was 1.37%; in test [2], -0.37%; in test [3], -0.62%; in test [4], 1.52%; in [5], 3.6%; in test [6] it was -0.04%. Besides, the inhibition in test [7] came out at 2.94%; in test [8] it was 0.99%; in [9] it was 2.77%; in test [10], 5%.
Regarding `Fc1ccc(-c2ncn(C3CCNCC3)c2-c2ccnc(Oc3ccc(Oc4ccccc4)cc3)n2)cc1`, the inhibition in test [1] amounted to 2.41%; in test [2] it was 1.18%; in [3], 1.84%; in test [4], 2.34%; in [5], 3.84%; in test [6], 1.04%. In addition, the inhibition in test [7] is 0.1%; in [8], 2.97%; in test [9], 10.7%; in test [10], 2.94%.
Consider `COc1cc(Nc2ncc3c(C)nc(-c4cccc(Oc5ccccc5)c4)n3n2)cc(OC)c1OC`, for which the inhibition was 2.18% in [1]; 1.98% in test [2]; -5.12% in test [3]; 0.96% in test [4]; 2.54% in test [5]; 0.02% in [6]. Also, the inhibition in [7] was 1.74%; in test [8] it was 2.28%; in test [9] it was 3.61%; in test [10], 3.09%.
Turning to `NS(=O)(=O)c1ccc(N/N=C2\C(=O)Nc3ccc(C(=O)NCCCn4ccnc4)cc32)cc1`, the inhibition was 3.12% in test [1]; 5.06% in test [2]; 23.8% in [3]; 0.1% in test [4]; 4.95% in test [5]; -2% in [6]. For the same compound, the inhibition in test [7] came out at 18.8%; in test [8], 8.51%; in test [9], 34.1%; in [10], 4.8%.
For `O=C(Nc1n[nH]c2nc(-c3ccc(O)cc3)c(Br)cc12)C1CC1`, the inhibition in [1] turned out to be 3.5%; in test [2] it was 15.5%; in test [3], 55%; in [4], 3.57%; in test [5], 28.4%; in [6] it was 11.9%. In addition, the inhibition in test [7] turned out to be 62.2%; in test [8], 36.2%; in test [9] it was 71.6%; in test [10], 17.5%.
For `Nc1nccc(-c2c(-c3ccc(F)cc3)ncn2C2CCC(O)CC2)n1` (stereo not given), the inhibition in test [1] was 0.63%; in test [2], -6.08%; in test [3] it was -2.41%; in test [4], -0.54%; in [5], -0.27%; in test [6] it was 1.29%. Also, the inhibition in [7] was 2.69%; in [8], 2.29%; in [9], 17.2%; in [10] it was -1.79%.
